In PubChem BioAssay:
This is one part of the list. Activity calls are given as the source filed them.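 The calls were made as follows, unless noted: active = mean inhibition above 46.68%, the untreated control wells mean plus 3 SD; inactive = the rest.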

How the values were obtained:
[1] = biological target: Nuclear receptor coactivator 3 (Homo sapiens) (UniProt Q9Y6Q9); test: SRC3 coactivator transcriptional activity inhibitors, confirmation, cell-based, luminescence, quadruplicate (AID 588792;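 active = mean inhibition over 43.08%, the solvent-only control mean plus 3 SD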;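 also: 0% = DMSO treated cells and 100% = gossypol at 36 µM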); details: HEK293 GAL4-SRC3 luciferase reporter, at 3.6 µM, stronger effect = higher value
[2] = tested on: transactivating tegument protein VP16 (Human herpesvirus 1), Gal4-VP16 luciferase reporter; test: VP16 transactivation inhibitors, counter-screen for SRC3 inhibitor project, cell-based, luminescence, high throughput (AID 588794; in the data active = inhibition above about 30%); details: mammalian cells, VP16-driven luciferase reporter luminescence; at 3.6 µM; stronger effect = higher value
[3] = biological target: Nuclear receptor coactivator 1 (Homo sapiens) (UniProt Q15788); test: SRC1 coactivator transcriptional activity inhibitors, confirmation, cell-based, luminescence, quadruplicate (AID 588820); details: HEK293 GAL4-SRC1 luciferase reporter, at 3.6 µM, stronger effect = higher value;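 also: 0% = DMSO wells and 100% = gossypol 36 µM treated wells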
[4] = VP16 transactivation inhibitors, counter-screen for SRC1 inhibitor project, cell-based, luminescence, high throughput (AID 588824; in the data active = inhibition above about 25%); details: cell-based VP16 transactivation luciferase luminescence; at 3.6 µM; stronger effect = higher value
[5] = biological target: Photoreceptor-specific nuclear receptor (Homo sapiens) (UniProt Q9Y5X4); test: NR2E3 agonist confirmation in cells, cell-based, luminescence, CHO-S two-hybrid (AID 624378;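 active = average inhibition above a cutoff equal to the mean inhibition of all tested compounds plus one SD, cut at about 70% in these data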;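 also: 0% = DMSO in NR2E3 cells and 100% = DMSO in cells lacking NR2E3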); details: CHO-S mammalian two-hybrid NR2E3-NCOR, luciferase luminescence; at 3.98 µM; stronger effect = higher value
[6] = GAL4-VP16 reporter modulators, confirmation, counter-screen for NR2E3 agonist project, cell-based, luminescence, CHO-S, high throughput (AID 624379;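 active = mean inhibition above a cutoff equal to the average over all tested compounds plus one standard deviation, cut at about 70% in these data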;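 also: 0% = DMSO with VP16-transfected cells and 100% = DMSO with cells lacking VP16; higher means less reporter light so more repression of VP16 activity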); details: CHO-S GAL4-VP16 luciferase reporter, at 3.98 µM, stronger effect = higher value
[7] = StAR promoter reporter inhibitors, counter-screen for LRH-1 inverse agonist project, cell-based, luminescence, high throughput (AID 651611; in the data active = inhibition above about 28%); details: StAR promoter luciferase reporter counterscreen, at 3.6 µM, stronger effect = higher value
[8] = biological target: Nuclear receptor subfamily 5 group A member 2 (Homo sapiens) (UniProt O00482); test: LRH-1 (NR5A2) inverse agonists, retest, confirmation, cell-based, luminescence (AID 651613; in the data active = inhibition above about 42%;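 also: HEK293T cells co-transfected with LRH-1 and StAR promoter luciferase reporter; 0% = vehicle wells and 100% = parental cells lacking receptor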); details: cell-based LRH-1 luciferase reporter, inverse agonism; at 3.6 µM; stronger effect = higher value
[9] = biological target: Steroidogenic factor 1 (Homo sapiens) (UniProt Q13285); test: SF1 (NR5A1) inverse agonists, counter-screen for LRH-1 inverse agonist project, cell-based, luminescence, high throughput (AID 651614; in the data active = inhibition above about 44%;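 also: cells cotransfected with StAR promoter reporter and SF1 expression vector; 0% = vehicle on cells with receptor and 100% = vehicle on cells lacking receptor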); details: cell-based SF1 luciferase reporter, at 3.6 µM, stronger effect = higher value
[10] = VP16 transactivation reporter inhibitors, counter-screen for LRH-1 inverse agonist project, cell-based, luminescence, high throughput (AID 651615; in the data active = inhibition above about 33%); details: Gal4-VP16 luciferase reporter cells, at 3.6 µM, stronger effect = higher value
[11] = tested on: transactivating tegument protein VP16 (Human herpesvirus 1); test: VP16 transactivation reporter inhibitors, counter-screen for SRC2 inhibitor project, cell-based, luminescence, single concentration (AID 652007; in the data active = inhibition above about 36%); details: cell-based VP16 transactivation luciferase reporter, at 8.9 µM, stronger effect = higher value
[12] = biological target: Nuclear receptor coactivator 2 (Homo sapiens) (UniProt Q15596); test: SRC2 coactivator transcriptional activity inhibitors, confirmation, cell-based, luminescence, HEK293, triplicate (AID 652008;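 active = mean inhibition above 46.5%, the solvent-only control mean plus 3 SD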;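 also: 0% = DMSO-treated cells and 100% = Gossypol at 36 µM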); details: HEK293 GAL4-SRC2 luciferase reporter, at 8.9 µM, stronger effect = higher value
[13] = Gal4-VP16 luciferase reporter inhibitors, counter-screen for COUP-TFII antagonist project, cell-based, luminescence, HEK293 (AID 687007; in the data active = inhibition above about 13%); details: at 8.5 µM, stronger effect = higher value
[14] = biological target: COUP transcription factor 2 (Homo sapiens) (UniProt P24468); test: NR2F2 transcriptional activity inhibitors, confirmation, cell-based, luciferase reporter, HEK293, triplicate (AID 687008;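 active = mean inhibition over three repeats above a set limit taken from the earlier primary screen, cut at about 38% in these data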;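 also: 100% = cells given the luciferase reporter alone without the COUP-TF2 vector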); details: HEK293 NGFI-A luciferase reporter, luminescence; at 8.5 µM; stronger effect = higher value
[15] = biological target: Galanin receptor type 2 (Homo sapiens) (UniProt O43603); test: GALR2 antagonists, retest of hits, confirmation, cell-based (AID 866; in the data active = inhibition above about 27%;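 also: cells stimulated with galanin at about its EC80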); details: GALR2-expressing cells, antagonist mode, at 4 µM, stronger effect = higher value
[16] = inhibitors of NFAT-driven beta-lactamase reporter, confirmation, counter-screen for GALR2 antagonist project, CHO NFAT-bla cells, FRET readout (AID 867;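 active = inhibition above the mean inhibition across tested compounds plus 3 SD, cut at about 27% in these data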;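 also: 0% = 500 nM thapsigargin stimulated wells and 100% = unstimulated BSA only wells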); details: thapsigargin-stimulated, at 4.2 µM, stronger effect = higher value
[17] = biological target: Receptor-interacting serine/threonine-protein kinase 2 (Homo sapiens) (UniProt O43353); test: NOD2-RIPK2 binding disruptors, retest, confirmation, fluorescence, CHO cells, BLA complementation, triplicate (AID 624370;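 active = mean inhibition across replicates above a set limit taken from the earlier primary screen, cut at about 21% in these data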;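 also: 0% = DMSO-only wells and the high end = clavulanate BLA-blocked wells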); details: CCF4 FRET, at 4.98 µM, stronger effect = higher value
[18] = beta-lactamase reporter inhibitors in CHO cells, confirmation, artefact control for NOD2-RIPK2 interaction inhibitor project, cell-based, CHO-K1 CMV-bla, CCF4 FRET, fluorescence (AID 624371;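 active = mean inhibition above the low-control mean inhibition plus three low-control SD, cut at about 11% in these data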;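 also: 0% = DMSO only wells and 100% = clavulanate high control wells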); details: CCF4 FRET ratio, counterscreen, at 4.98 µM, stronger effect = higher value

Measured: inhibition

Steroidogenic factor 1 (Homo sapiens), sequence (Q13285 whole entry, looked up, the tested form may be a part): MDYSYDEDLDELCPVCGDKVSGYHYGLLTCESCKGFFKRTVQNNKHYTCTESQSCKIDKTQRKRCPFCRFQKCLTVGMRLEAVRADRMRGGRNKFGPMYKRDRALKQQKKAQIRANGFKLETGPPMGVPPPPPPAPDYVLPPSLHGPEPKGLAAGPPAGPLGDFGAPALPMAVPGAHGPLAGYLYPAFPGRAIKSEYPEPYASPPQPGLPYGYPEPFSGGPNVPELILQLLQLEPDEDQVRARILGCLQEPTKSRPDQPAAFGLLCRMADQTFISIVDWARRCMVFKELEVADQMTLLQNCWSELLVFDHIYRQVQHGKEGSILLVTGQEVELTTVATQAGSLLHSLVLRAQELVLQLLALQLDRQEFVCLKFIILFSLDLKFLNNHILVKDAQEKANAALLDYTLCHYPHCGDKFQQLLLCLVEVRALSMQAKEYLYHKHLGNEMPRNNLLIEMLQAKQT
Nuclear receptor subfamily 5 group A member 2 (Homo sapiens), sequence (O00482 whole entry, looked up): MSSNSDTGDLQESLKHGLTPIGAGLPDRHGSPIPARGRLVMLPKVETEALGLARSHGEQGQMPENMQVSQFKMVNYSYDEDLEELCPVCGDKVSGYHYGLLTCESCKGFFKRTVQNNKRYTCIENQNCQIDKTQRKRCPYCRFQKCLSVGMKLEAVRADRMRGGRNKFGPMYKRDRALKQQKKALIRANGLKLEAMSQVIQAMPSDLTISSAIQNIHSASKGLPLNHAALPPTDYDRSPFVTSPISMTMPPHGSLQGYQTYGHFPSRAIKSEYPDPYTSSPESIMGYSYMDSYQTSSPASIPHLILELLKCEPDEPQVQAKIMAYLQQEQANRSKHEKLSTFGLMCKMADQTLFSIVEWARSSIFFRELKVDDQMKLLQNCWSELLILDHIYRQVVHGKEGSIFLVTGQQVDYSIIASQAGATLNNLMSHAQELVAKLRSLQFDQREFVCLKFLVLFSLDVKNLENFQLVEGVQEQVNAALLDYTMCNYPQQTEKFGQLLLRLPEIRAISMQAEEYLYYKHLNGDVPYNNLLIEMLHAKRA
Photoreceptor-specific nuclear receptor (Homo sapiens), sequence (Q9Y5X4 whole entry, looked up, the tested form may be a part): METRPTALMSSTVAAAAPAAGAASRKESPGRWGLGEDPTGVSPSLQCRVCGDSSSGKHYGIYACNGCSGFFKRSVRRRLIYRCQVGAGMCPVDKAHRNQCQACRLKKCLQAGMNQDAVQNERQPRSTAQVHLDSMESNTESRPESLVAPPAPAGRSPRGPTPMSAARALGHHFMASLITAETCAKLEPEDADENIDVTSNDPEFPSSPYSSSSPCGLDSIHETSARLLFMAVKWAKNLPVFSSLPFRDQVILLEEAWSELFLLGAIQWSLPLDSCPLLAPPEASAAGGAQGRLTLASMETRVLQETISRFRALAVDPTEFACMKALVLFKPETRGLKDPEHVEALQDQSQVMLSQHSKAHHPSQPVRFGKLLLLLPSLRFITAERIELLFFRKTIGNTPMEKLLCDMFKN
Nuclear receptor coactivator 2 (Homo sapiens), sequence (Q15596 whole entry, looked up, the tested form may be a part): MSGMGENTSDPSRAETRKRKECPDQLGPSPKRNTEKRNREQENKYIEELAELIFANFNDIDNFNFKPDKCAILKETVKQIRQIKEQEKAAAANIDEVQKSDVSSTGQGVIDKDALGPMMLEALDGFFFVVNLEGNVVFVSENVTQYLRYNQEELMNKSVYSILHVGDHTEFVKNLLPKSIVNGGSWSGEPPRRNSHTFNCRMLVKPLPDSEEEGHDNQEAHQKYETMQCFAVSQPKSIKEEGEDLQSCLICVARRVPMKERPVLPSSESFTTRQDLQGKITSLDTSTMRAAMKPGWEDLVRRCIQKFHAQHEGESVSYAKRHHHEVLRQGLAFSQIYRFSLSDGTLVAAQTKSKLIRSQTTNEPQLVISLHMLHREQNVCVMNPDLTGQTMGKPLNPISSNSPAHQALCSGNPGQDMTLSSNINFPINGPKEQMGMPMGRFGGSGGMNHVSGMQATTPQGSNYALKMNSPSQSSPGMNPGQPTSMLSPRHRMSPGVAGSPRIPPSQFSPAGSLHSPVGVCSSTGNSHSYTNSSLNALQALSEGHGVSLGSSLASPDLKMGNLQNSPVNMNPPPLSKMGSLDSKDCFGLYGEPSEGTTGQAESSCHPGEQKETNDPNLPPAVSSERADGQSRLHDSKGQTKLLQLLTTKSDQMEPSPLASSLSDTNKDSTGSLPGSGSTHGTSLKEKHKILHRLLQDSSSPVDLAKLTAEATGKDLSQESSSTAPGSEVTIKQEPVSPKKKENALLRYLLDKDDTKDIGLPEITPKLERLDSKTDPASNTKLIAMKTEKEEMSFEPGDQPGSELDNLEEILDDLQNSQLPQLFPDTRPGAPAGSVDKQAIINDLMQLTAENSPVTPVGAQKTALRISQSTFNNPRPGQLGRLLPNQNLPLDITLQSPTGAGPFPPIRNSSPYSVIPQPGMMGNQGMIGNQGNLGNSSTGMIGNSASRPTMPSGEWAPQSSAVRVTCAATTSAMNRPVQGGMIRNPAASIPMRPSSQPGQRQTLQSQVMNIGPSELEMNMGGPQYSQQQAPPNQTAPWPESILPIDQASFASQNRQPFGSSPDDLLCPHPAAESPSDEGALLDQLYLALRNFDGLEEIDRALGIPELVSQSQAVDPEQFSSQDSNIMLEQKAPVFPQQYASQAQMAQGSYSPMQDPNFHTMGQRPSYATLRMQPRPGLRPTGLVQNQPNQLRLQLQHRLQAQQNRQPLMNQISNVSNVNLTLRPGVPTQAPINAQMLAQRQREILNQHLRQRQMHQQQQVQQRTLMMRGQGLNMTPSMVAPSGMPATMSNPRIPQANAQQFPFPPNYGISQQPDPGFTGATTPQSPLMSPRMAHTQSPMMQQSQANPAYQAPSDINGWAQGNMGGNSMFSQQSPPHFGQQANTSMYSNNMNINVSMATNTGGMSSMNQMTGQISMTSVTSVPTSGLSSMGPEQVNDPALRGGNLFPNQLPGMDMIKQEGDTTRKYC
Nuclear receptor coactivator 1 (Homo sapiens), sequence (Q15788 whole entry, looked up, the tested form may be a part): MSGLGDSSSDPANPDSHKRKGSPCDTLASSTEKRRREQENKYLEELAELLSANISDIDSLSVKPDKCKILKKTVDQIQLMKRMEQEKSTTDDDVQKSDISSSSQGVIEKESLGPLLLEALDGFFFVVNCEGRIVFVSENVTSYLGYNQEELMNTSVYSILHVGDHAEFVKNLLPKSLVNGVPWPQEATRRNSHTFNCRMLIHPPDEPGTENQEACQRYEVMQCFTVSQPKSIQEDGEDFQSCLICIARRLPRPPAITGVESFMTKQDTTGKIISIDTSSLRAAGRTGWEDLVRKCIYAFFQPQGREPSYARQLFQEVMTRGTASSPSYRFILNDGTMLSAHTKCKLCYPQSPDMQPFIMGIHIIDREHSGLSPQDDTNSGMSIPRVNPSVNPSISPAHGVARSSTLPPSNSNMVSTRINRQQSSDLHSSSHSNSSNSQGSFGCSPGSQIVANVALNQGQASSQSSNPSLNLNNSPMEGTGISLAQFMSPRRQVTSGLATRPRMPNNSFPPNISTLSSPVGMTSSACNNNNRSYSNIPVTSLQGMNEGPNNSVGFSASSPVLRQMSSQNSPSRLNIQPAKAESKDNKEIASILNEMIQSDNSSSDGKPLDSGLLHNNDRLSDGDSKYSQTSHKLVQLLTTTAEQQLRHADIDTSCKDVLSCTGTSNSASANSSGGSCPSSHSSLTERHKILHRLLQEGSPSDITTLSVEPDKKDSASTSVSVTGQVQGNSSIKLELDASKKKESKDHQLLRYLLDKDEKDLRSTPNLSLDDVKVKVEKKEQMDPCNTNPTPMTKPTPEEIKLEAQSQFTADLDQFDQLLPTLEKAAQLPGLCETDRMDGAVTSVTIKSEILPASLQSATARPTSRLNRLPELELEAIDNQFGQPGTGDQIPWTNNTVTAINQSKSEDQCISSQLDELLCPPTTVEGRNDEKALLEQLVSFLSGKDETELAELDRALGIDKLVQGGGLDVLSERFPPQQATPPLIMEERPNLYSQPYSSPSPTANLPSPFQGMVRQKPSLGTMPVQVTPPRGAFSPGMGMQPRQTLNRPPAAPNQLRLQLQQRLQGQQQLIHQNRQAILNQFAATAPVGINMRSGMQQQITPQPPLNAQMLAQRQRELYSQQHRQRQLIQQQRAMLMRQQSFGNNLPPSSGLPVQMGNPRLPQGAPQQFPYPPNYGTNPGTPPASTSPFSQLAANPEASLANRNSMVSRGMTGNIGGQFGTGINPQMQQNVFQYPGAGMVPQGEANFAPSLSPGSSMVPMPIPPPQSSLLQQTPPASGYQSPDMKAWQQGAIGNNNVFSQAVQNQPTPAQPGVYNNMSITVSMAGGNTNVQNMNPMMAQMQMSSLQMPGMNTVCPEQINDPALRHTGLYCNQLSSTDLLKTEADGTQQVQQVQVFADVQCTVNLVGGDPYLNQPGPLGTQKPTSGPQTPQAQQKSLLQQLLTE
COUP transcription factor 2 (Homo sapiens), sequence (P24468 whole entry, looked up): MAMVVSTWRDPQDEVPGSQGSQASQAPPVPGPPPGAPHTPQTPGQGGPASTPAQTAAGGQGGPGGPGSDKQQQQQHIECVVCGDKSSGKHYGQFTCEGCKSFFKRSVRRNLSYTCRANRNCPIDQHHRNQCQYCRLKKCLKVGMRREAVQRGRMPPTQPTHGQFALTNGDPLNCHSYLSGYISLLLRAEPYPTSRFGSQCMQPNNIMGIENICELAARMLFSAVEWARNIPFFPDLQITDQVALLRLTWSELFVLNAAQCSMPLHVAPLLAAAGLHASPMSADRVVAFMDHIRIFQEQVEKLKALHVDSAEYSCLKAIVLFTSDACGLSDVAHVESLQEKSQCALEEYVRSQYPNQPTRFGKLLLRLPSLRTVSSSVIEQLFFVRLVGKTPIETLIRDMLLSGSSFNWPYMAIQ

OCCCNc1nccc(-c2cc(Nc3cccc(Cl)c3)ncn2)n1
inactive: [13] 6.3% | [14] 31.2%
active: [1] 95% | [2] 95.2% | [3] 83.5% | [4] 95.1% | [5] 100% | [6] 93.9% | [7] 88.5% | [8] 108% | [9] 96.5% | [10] 93.2% | [11] 57.9% | [12] 49.7%

CC[n+]1c(C=C2C=C(C)OC(C)=C2)sc2ccccc21
inactive: [1] 42.2% | [3] 40.9%
active: [2] 67.2% | [4] 71.5% | [7] 70.3% | [8] 108% | [9] 85% | [10] 92.9%

CC1CC(C)C[N+](=C2C=C(N3CCCC3)CC(C)(C)C2)C1 (stereo not drawn)
inactive: [1] 26.9% | [3] 28.9%
active: [2] 66.7% | [4] 71.5% | [7] 38.9% | [8] 110% | [9] 79.1% | [10] 91.2%

C=CCn1c(C)cc(C2=NNC(=NCC)SC2)c1C
active: [1] 87% | [2] 85.3% | [3] 74.7% | [4] 81% | [5] 77.4% | [6] 73% | [7] 82.1% | [8] 75.7% | [9] 79.8% | [10] 75.6% | [11] 81.8% | [12] 93% | [13] 82% | [14] 105%

CCCC(=O)NC(c1ccc(C)cc1)c1ccc2cccnc2c1O (stereo not drawn)
active: [1] 73.8% | [2] 61.9% | [3] 61.4% | [4] 79% | [7] 86.1% | [8] 103% | [9] 90.8% | [10] 83.1%

NC(=O)c1cc([N+](=O)[O-])ccc1NCc1ccc(O)cc1
active: [2] 43.5% | [4] 30% | [7] 48.6% | [8] 63.8% | [9] 67.8% | [10] 66.9%
inactive: [1] 25.3% | [3] 1.01%

CC[C@H]1CN2CCc3cc(OC)c(OC)cc3[C@@H]2C[C@@H]1C[C@H]1NCCc2cc(OC)c(OC)cc21
inactive: [18] -0.09%
active: [15] 102% | [16] 92.8% | [1] 98.3% | [2] 97.2% | [3] 92.6% | [4] 96.4% | [17] 30.7% | [5] 97.8% | [6] 99.2% | [7] 94.6% | [8] 109% | [9] 97.7% | [10] 96.4%

CC(C)(C)c1cc(C(=O)N/N=C/c2ccc(O)cc2)n(-c2ccccc2)n1
inactive: [1] 34.9% | [2] 14% | [3] 20.3% | [4] 13.7%

CCCCC[n+]1cccc2c3ccccc3ccc21
active: [2] 59% | [4] 59% | [7] 51.5% | [8] 90% | [9] 81.5% | [10] 77%
inactive: [1] 39.9% | [3] 30.7%

O=C(CSc1nc2sc3c(c2c(=O)n1-c1ccccc1)CCCC3)NCc1ccco1
inactive: [1] 7.86% | [2] -11.9% | [3] 4.53% | [4] -16.3% | [7] 8.53% | [8] 15.3% | [9] 10.7% | [10] 3.41%

CCOc1cc(/C=C(/C#N)c2ccc(Cl)cc2)cc(Cl)c1OCC(=O)O
active: [1] 51.4% | [2] 45.5% | [4] 36.9% | [6] 77.7% | [11] 77.6% | [12] 91%
inactive: [3] 29.6% | [5] 62.7%

CC1Cc2ccccc2N1c1ncnc(N)c1[N+](=O)[O-] (stereo not drawn)
active: [1] 84.3% | [2] 68% | [3] 81.5% | [4] 65.6% | [7] 39.9% | [8] 63.6% | [9] 46.7% | [10] 82.4%

CN(C(=O)OC(C)(C)C)c1ccc(-c2nc3ccccc3s2)cc1
active: [1] 87.1% | [2] 84.5% | [3] 78.8% | [4] 76.6% | [7] 75.6% | [8] 80.9% | [9] 77.3% | [10] 78.5%

CN(C)CCCN1C(=O)c2cccc3c([N+](=O)[O-])ccc(c23)C1=O
inactive: [1] 17.8% | [2] 5.35% | [3] -9.62% | [4] 0.85%

O=c1[nH]c(=S)ccn1C1OC(CO)C(O)C1O (stereo not drawn)
inactive: [1] 3.59% | [2] -0.78% | [3] -11.9% | [4] -8.74%

CC(C)(C)c1ccc(Oc2ccc(N)cc2)cc1
inactive: [5] 36.9%
active: [1] 68.3% | [2] 61.4% | [3] 52.4% | [4] 57.7% | [6] 71.6% | [7] 71.2% | [8] 88.6% | [9] 78.9% | [10] 60.1% | [11] 90.2% | [12] 95.2% | [13] 91.8% | [14] 101%

COc1ccc(Cn2c(-c3ccc(C)cc3)c[n+]3ccccc23)cc1
inactive: [1] 35.9% | [3] 19.8%
active: [2] 52.1% | [4] 54.5% | [7] 50.2% | [8] 96.1% | [9] 79.5% | [10] 74%
